# PubChem BioAssay AID590 (National Center for Advancing Translational Sciences (NCATS), 2007)
# About 6,500 (11%) of roughly 59,000 compounds were called active. About 15% were inconclusive and are not listed. No stated cut-off is given here; in the data, active means max dye-equivalent concentration above about 10 nM; inconclusive means mostly about 1.1 nM to 9.6 nM; inactive means weaker than that. Shown is part of a subset that was picked to be rich in actives.
# Assay: qHTS Assay for Spectroscopic Profiling in A350 Spectral Region
# Conditions: Compound autofluorescence, 340/450 nm, Alexa 350 dye-equivalents; stronger effect = higher value
row,Compound,max dye-equivalent concentration
1,O=C(Nc1ccccc1)Nc1ccccc1C(=O)NCc1ccco1,inactive
2,CCn1c(Cc2ccccc2)nnc1SCc1nc2ccccc2c(=O)[nH]1,inactive
3,Cn1cccc1C(=O)Nc1nccs1,inactive
4,COc1ccc(C2C(C(=O)Nc3ccccc3OC)=C(C)Nc3nnnn32)c(OC)c1 (stereo not drawn),inactive
5,CCOC(=O)c1[nH]c2ccc(OC)cc2c1NC(=O)N1CCOCC1,44 nM (active)
6,CN(C)c1ccc(NC(=O)c2ccncc2)c2ccccc12,inactive
7,CC(C)c1ccc(N2CC(C(=O)Nc3nccs3)CC2=O)cc1 (stereo not drawn),inactive
8,Cc1csc(NC(=O)NC2(C(F)(F)F)Oc3ccccc3O2)n1,100 nM (active)
9,Cc1cc(NC(=O)c2cc(-c3cccs3)on2)nn1Cc1ccc(Cl)cc1,inactive
10,Cc1nc(N2CCCC2C(=O)O)c2oc3ccccc3c2n1 (stereo not drawn),inactive
11,COC(=O)COc1ccc2oc(=O)cc(C)c2c1,28 nM (active)
12,COc1ccc(S(=O)(=O)N2CCCCC2)cc1Br,inactive
13,Cc1cccc(N)c1SC1CCCCC1O (stereo not drawn),inactive
14,Cc1c(C(=O)OCC(=O)N(CCC#N)c2ccccc2)oc2c1ccc1ccccc12,14 nM (active)
15,CCC1SC2=NCCN2C1(O)c1ccc(Cl)cc1 (stereo not drawn),inactive
16,Cc1cn(C2C=CC(CO)O2)c(=O)[nH]c1=O (stereo not drawn),inactive
17,CC(C)Cn1c(CCC(=O)O)ccc1-c1cccs1,410 nM (active)
18,CC(=C1C(=O)c2ccccc2C1=O)N1CCN(c2ccccn2)CC1,inactive
19,O=c1[nH]c(=O)n(Cc2ccco2)c2c1C(C(F)(F)F)(C(F)(F)F)N=C(c1ccco1)N2,18 nM (active)
20,COc1cc(OC)cc(-c2nc3nc(C)c(CCC(=O)NCc4ccco4)c(C)n3n2)c1,inactive
21,NC(=O)COc1ccc2c3c(c(=O)oc2c1)CCCCC3,29 nM (active)
22,CC(C)NS(=O)(=O)c1ccc(OCC(=O)Nc2ccc3c(c2)OCCO3)cc1,inactive

row,Compound,max dye-equivalent concentration
1,CCOC(=O)N1CCC(O)(c2cc(C)c(C)cc2C)CC1,inactive
2,Cc1ccnc(N2CCN(C(=O)CSc3nc4ccccc4nc3N3CCCCC3)CC2)c1,28 nM (active)
3,COc1ccc(-c2nn(-c3ccccc3)cc2C(=O)Nc2nc(CC(C)=O)ns2)cc1,inactive
4,C[C@H]1O[C@@H](CC(=O)O)Cc2c1c(O)c1c(O)cc(-c3cc(=O)c4c(=O)c5c(c(=O)c=4c3=O)C[C@H](CC(=O)O)O[C@@H]5C)c(O)c1c2O,inactive
5,O=C(CN(CC1CCCO1)C(=O)CNS(=O)(=O)c1ccccc1)NCc1ccccc1 (stereo not drawn),inactive
6,O=C(c1csnn1)N1CCC[C@@]2(CCN(Cc3nccs3)C2)C1,inactive
7,CCOC(=O)N1CCN(C(=O)c2cc3c(ccc4ccccc43)oc2=O)CC1,1700 nM (active)
8,O=C(CCCCn1c(=O)[nH]c2ccccc2c1=O)NCc1ccc2c(c1)OCO2,inactive
9,CCOC(=O)C1CCN(C(=O)c2oc3ccc(S(=O)(=O)N4CCCCCC4)cc3c2C)CC1,inactive
10,CC1(CCC(=O)OC2CCCCC2)OCCO1,inactive
11,O=C(NCc1ccc(Cl)cc1)c1cc2c(nc3sccn32)s1,inactive
12,O=C(CC1CCCCC1)Nc1c2c(nn1-c1ccc(F)cc1)CS(=O)(=O)C2,inactive
13,CCn1c(SCC(=O)Nc2ccc3c(c2)OCCO3)nc2c(c1=O)SC(C)C2 (stereo not drawn),inactive
14,CCOC(=O)CN(C(=O)CN1CCOCC1)c1ccc(Br)cc1,inactive
15,COc1ccc(-c2cc3ccc(OCc4nn[nH]n4)cc3oc2=O)cc1,11000 nM (active)
16,COc1cc(-c2nc(S(=O)(=O)c3ccc(Cl)cc3)c(N(C)C)o2)cc(OC)c1OC,inactive
17,CC(=O)c1c(N)n(C)c(=O)n(C)c1=O,inactive
18,Fc1ccc(-c2ccc(-c3nn4c(-c5ccco5)nnc4s3)o2)cc1,68 nM (active)
19,C[N+]1(CCN=C=NC2CCCCC2)CCOCC1,inactive
20,Cc1ccc2cc(C#N)c(SCC(=O)NCC3CCCO3)nc2c1C (stereo not drawn),inactive
21,CCOC(=O)c1cc2sccc2n1Cc1ccc(C#N)cc1,inactive
22,CCCC(=O)Nc1nnc(CC(=O)OCC)s1,inactive

row,Compound,max dye-equivalent concentration
1,O=c1c2ccccc2nnn1CSc1nc2sc3c(c2c(=O)n1CC1CCCO1)CCC3 (stereo not drawn),inactive
2,O=C(CSc1nc(-c2ccco2)cc(C(F)(F)F)n1)NCc1cccs1,inactive
3,Cc1ccn2cc(C(=O)NC3CCN(Cc4ccccc4)CC3)nc2c1,inactive
4,COCCCn1c2nc3ccccc3nc2c2c(=O)n(Cc3ccc(Cl)cc3)c(C)nc21,380 nM (active)
5,Cc1cc(NC(=O)CCC(=O)N(c2cccc(F)c2)C(C(=O)NC2CCCC2)c2ccncc2)no1 (stereo not drawn),inactive
6,O=C(c1ccc2c(c1)N(Cc1ccc(F)cc1)C(=O)CS2)N1CCOCC1,inactive
7,COc1ccccc1Nc1ncnc2c1oc1ccccc12,84 nM (active)
8,CCC(C)(C)n1nnnc1C(c1cccs1)N1CCN(Cc2ccccc2)CC1 (stereo not drawn),inactive
9,CCN(Cc1ccncc1)C(=O)c1cccc(S(=O)(=O)N2CCOCC2)c1,inactive
10,CCOC(=O)c1c(C(C#N)C#N)cc(C)nc1C,inactive
11,Clc1ccc(C(c2ccc(Cl)cc2)n2cc[n+](C[C@@H](OCc3ccc(Cl)cc3Cl)c3ccc(Cl)cc3Cl)c2)cc1,inactive
12,CCOc1ccc(OCC)c(NC(=O)C2CCN(S(=O)(=O)c3c(C)noc3C)CC2)c1,inactive
13,O=c1ccc2cc(S(=O)(=O)N3CCN(c4ccccc4)CC3)ccc2o1,inactive
14,COc1ccc(-c2nnn(CC(=O)N(CCO)C(C(=O)NC3CCCC3)c3ccc(F)cc3)n2)cc1 (stereo not drawn),inactive
15,O=S(=O)(O)c1nc2ccccc2n1Cc1ccc(Cl)cc1Cl,inactive
16,COc1ccc(C(=O)n2nc(-c3ccc(C)cc3)nc2N)cc1OC,31 nM (active)
17,CC(C)CSC[C@@H]1O[C@H](n2cnc3c(N)nccc32)[C@H](O)[C@@H]1O,inactive
18,Cc1nn(Cc2ccccc2)c(Cl)c1C(=O)OC1CCOC1=O (stereo not drawn),inactive
19,CC(C)c1ccc(-c2nn[nH]n2)cc1,inactive
20,O=C(CC1N=C2c3ccccc3N=C(SCc3ccccc3Cl)N2C1=O)NCc1ccco1 (stereo not drawn),17 nM (active)
21,CS(=O)(=O)N1CCC2(CC1)CN(Cc1ccccc1)C2,inactive
22,Cc1nnc(SCC(N)=O)n1CC1CCCO1 (stereo not drawn),inactive

row,Compound,max dye-equivalent concentration
1,O=C(c1cc(C(F)(F)F)cc(C(F)(F)F)c1)N1CCC[C@@]2(CCN(c3ccccn3)C2)C1,inactive
2,CO[C@@H]1/C=C\O[C@]2(C)Oc3c(C)c(O)c4c(O)c(c(CN(C)C)c(O)c4c3C2=O)NC(=O)/C(C)=C\C=C[C@@H](C)[C@@H](O)[C@H](C)[C@@H](O)[C@H](C)[C@H](OC(C)=O)[C@@H]1C,inactive
3,CN(C)c1nc2n(c(=O)n1)CCO2,inactive
4,O=C(CCC(=O)c1cccs1)NCc1ccccc1,inactive
5,Cc1cc(C)c(C#N)c(SCc2ccc3c(c2)OCO3)n1,inactive
6,CC1(c2ccccc2Cl)NC(=O)N(CC(=O)NC(=O)NCc2ccco2)C1=O (stereo not drawn),inactive
7,N#Cc1ccccc1-n1c(N)c(C(=O)N2CCCC2)sc1=S,inactive
8,Cc1nc(-c2ccc(NC(=O)c3cccs3)cc2)cs1,280 nM (active)
9,Cc1ccc(C(=O)CS(C)(=O)=O)cc1,19 nM (active)
10,O=C(c1ccncc1)N1CCC2(CCN(Cc3cc(C(F)(F)F)cc(C(F)(F)F)c3)CC2)CC1,inactive
11,CCOC(=O)C1=C(CNC2CCCCC2)NC(=O)NC1c1cc(C)ccc1C (stereo not drawn),inactive
12,Cn1c(=S)c2[nH]c(SCCCc3ccccc3)nc2n(C)c1=O,12 nM (active)
13,O=C(NCc1ccc2c(c1)OCO2)c1ccc2c(c1)C(=O)N(CC1CCCO1)C2=O (stereo not drawn),inactive
14,COC(=O)[C@@H](NC(=O)NCc1cccc(OC)c1)C(C)C,inactive
15,O=C(COc1cccc(-n2cnnn2)c1)NCCC1=CCCCC1,inactive
16,CCN(c1ccccc1)S(=O)(=O)c1cccc(C(=O)O)c1,inactive
17,CCN1CCN(C(=O)CN(C)S(=O)(=O)c2ccc(OC)cc2)CC1,inactive
18,Cc1noc(NS(=O)(=O)c2ccc(N3CC(O)=C(c4ccccc4)C3=N)cc2)c1C,inactive
19,CC(Nc1nc(N2CCCC2)nc2ccccc12)c1ccccc1 (stereo not drawn),170 nM (active)
20,CC(NC(=O)c1cc(-c2ccccc2)on1)c1ccccc1 (stereo not drawn),inactive
21,CC(C)(CNCC(O)c1ccccc1)N1CCOCC1 (stereo not drawn),inactive
22,O=C(Nc1cccc(NC(=O)N2CCN(c3ccccc3)CC2)c1)N1CCN(c2ccccc2)CC1,inactive

row,Compound,max dye-equivalent concentration
1,O=C(c1csnn1)N1CCC[C@@]2(CCN(c3cccc(-c4ccccc4)c3)C2)C1,inactive
2,CN1C(C)(C)CC(NC(=O)CCC(=O)NC2CC(C)(C)N(C)C(C)(C)C2)CC1(C)C,inactive
3,COCC(=O)N1CCC2(CCCN(c3ccccc3)C2)CC1,inactive
4,COc1ccccc1N1CCN(C(=O)CSc2nnc(-c3ccoc3C)o2)CC1,inactive
5,CCCCNC(=O)c1ccccc1NC(=O)c1ccccc1N(C)S(C)(=O)=O,inactive
6,COc1cc(Cl)c(C)cc1NC(=O)CSc1nnc(-c2cccnc2)n1Cc1ccco1,inactive
7,COCCCNC(=O)CCc1nc2cccnc2n1Cc1ccc(OC)cc1,inactive
8,COCCn1c(-c2ccc(OC)c(OC)c2)nc2ccccc21,inactive
9,Cc1cc(=O)[nH]c(SCC(=O)N2c3ccccc3CC2C)n1 (stereo not drawn),inactive
10,CCOC(=O)c1c(CN2CCOCC2)n(-c2ccccc2)c2ccc(O)cc12,inactive
11,Cc1ccc(S(=O)(=O)N2CCC(N3CCCCCC3)CC2)cc1,inactive
12,COC(=O)c1ccccc1NC(=O)CN(Cc1ccccc1)S(C)(=O)=O,inactive
13,COc1ccc(N2CCN(C(=O)CSc3nnc4ncccn34)CC2)cc1,inactive
14,COc1ccc(CCN(C)CCN2C(=O)c3ccccc3C2=O)cc1OC,inactive
15,CC(C)c1nc(N2CCOCC2)c(C#N)c2c1COC(C)(C)C2,150 nM (active)
16,N#Cc1ccc(CN2CCCC3(CCN(C(=O)c4ccco4)CC3)C2)cc1,inactive
17,Cn1c(=O)n(C)c2cc(CNc3ccc(N4CCOCC4)c(C(=O)O)c3)ccc21,22 nM (active)
18,O=C(Nc1ccc(Cl)cn1)Nc1cccs1,inactive
19,O=C(c1cccc(F)c1)N1CCC2(CC1)CCN(c1ccccc1)CC2,inactive
20,O=c1nc(N2CCOCC2)nc2n1CCO2,inactive
